{"source": "PubChem BioAssay (NCATS)", "note": "Records with an inconclusive call do not appear. Where a call stands in place of a potency, no number is given. A number with no mark means an inactive call. The source made the active and inactive calls. Calls follow the shape of the dose curve; as a rule, active = well fitted inhibition curve with a large enough effect; inconclusive = small, poorly fitted or top-dose-only effect; inactive = no such curve, though single readings can be large or run the other way.", "data": [{"target": "Retinaldehyde dehydrogenase 3 (Homo sapiens) (UniProt P47895)", "experiment": "qHTS for Inhibitors of the Aldehyde Dehydrogenase Family (ALDH1A3) Primary screen (AID 2061315)", "conditions": "ALDH inhibition qHTS; series mostly up to 56 µM", "values": [{"molecule": "C=C1CCC(OC(C)=O)C2(C)CC3(O)OC(=O)C(C)=C3CC12", "note": "(configuration not stated)", "Potency": "inactive"}, {"molecule": "CC(C)c1nc(N(C)S(C)(=O)=O)nc(-c2ccc(F)cc2)c1/C=C/[C@@H](O)C[C@@H](O)CC(=O)O", "Potency": "inactive"}, {"molecule": "OC(CN1CCN(c2cccc(Cl)c2)CC1)C(c1ccccc1)c1ccccc1", "note": "(configuration not stated)", "Potency": "inactive"}, {"molecule": "C=C1CCC2C(C)(C)CCCC2(C)C1CC/C(C)=C\\CO", "note": "(configuration not stated)", "Potency": "inactive"}, {"molecule": "COc1ccccc1NC(=O)OCC1CCN(C(=O)OC(C)(C)C)CC1", "Potency": "inactive"}, {"molecule": "C[C@@H]1O[C@@H](O[C@H]2[C@H](O)[C@@H](C(=O)O)O[C@@H](O[C@H]3CC[C@@]4(C)C(CC[C@]5(C)C4CC=C4C6CC(C)(C)CC[C@]6(C(=O)O)CC[C@]45C)C3(C)C)[C@@H]2O[C@@H]2O[C@H](CO)[C@@H](O)[C@H](O)[C@H]2O)[C@H](O)[C@H](O)[C@H]1O", "note": "(some centres not stated)", "Potency": "inactive"}, {"molecule": "COC1CC(O[C@H]2CC[C@@]3(C)C(CCC4C3[C@H](OC(C)=O)[C@@H](OC(=O)/C=C/c3ccccc3)[C@]3(C)C(C(C)=O)CC[C@]43O)C2)OC(C)C1OC1CC(OC)C(OC2CC(OC)C(OC3OC(C)C(OC4OC(CO)C(O)C(O)C4O)C(OC)C3O)C(C)O2)C(C)O1", "note": "(some centres not stated)", "activity change, negative = inhibition": "5.71% [at 11.2 µM]"}]}]}
